According to PubChem BioAssay (NCI):
Compounds without any hit were thinned out: in the full panel of roughly 79,000, 15% have a hit. Active and inactive are the calls of the source. No stated cut-off is given here; in the data, active means growth inhibition above about 70%; inactive means the rest. *1 amine or outer side, *2 acyl side, *3 side chain or, on linkers, in order; H or OH if unused. Where a SMILES comes first, the peptide text is derived from it. [ ]: non-standard residue; d: D form. The star is where a group is joined. X17 = CC(=O)N(C)SCC(N[*:1])C(=O)[*:2]; Fmoc = O=C(OCC1c2ccccc2-c2ccccc21)*; For = O=C*

Columns and labels:
[1] = NCI Yeast Anticancer Drug Screen. Data for the rad50 strain (AID 155);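 further: 0% = growth of vehicle-only cultures of the same strain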; conditions: S. cerevisiae rad50 strain growth inhibition; at 50.0 µM; hits give high values
How it was run: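 Relative growth inhibition (compound vs vehicle) was measured in yeast with a defined repair-gene alteration.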

[2] = NCI Yeast Anticancer Drug Screen. Data for the mec2-1 strain (AID 157); conditions: S. cerevisiae mec2-1 strain, at 50.0 µM, hits give high values
How it was run: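 mec2-1 yeast strain, carrying an alteration in DNA damage repair or cell cycle control, was exposed to compounds; growth inhibition was measured relative to vehicle-treated controls.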

[3] = NCI Yeast Anticancer Drug Screen. Data for the sgs1 mgt1 strain (AID 161);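 further: 0% = growth of cultures given vehicle only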; conditions: S. cerevisiae sgs1 mgt1 strain, at 50.0 µM, hits give high values
How it was run: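 Yeast cells carrying a defined DNA-repair defect were exposed to test compounds. Growth inhibition was measured relative to vehicle-treated controls.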

[4] = NCI Yeast Anticancer Drug Screen. Data for the cln2 rad14 strain (AID 165);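 further: 0% = growth equal to vehicle treated cultures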; conditions: S. cerevisiae cln2 rad14 strain, at 50.0 µM, hits give high values
How it was run: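 Yeast carrying cln2 and rad14 alterations (cell cycle control and DNA damage repair) were exposed to compounds. Growth inhibition was measured against vehicle-treated controls.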

[5] = NCI Yeast Anticancer Drug Screen. Data for the bub3 strain (AID 167); conditions: S. cerevisiae bub3 mutant strain, at 50.0 µM, hits give high values
How it was run: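 Screening used yeast with an engineered genetic alteration affecting cell cycle control. Compound-exposed cultures were compared with vehicle cultures, and reduced growth was taken as inhibition.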

[6] = NCI Yeast Anticancer Drug Screen. Data for the mlh1 rad18 strain (AID 175); conditions: S. cerevisiae mlh1 rad18 strain growth inhibition; at 50.0 µM; hits give high values
How it was run: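 Growth inhibition of the yeast strain was measured after compound exposure and expressed relative to vehicle-treated controls. The strain carries defined defects in DNA damage repair.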

Measured: growth inhibition

CC1(C)CCCC/C1=N\Nc1ccc([N+](=O)[O-])cc1[N+](=O)[O-]
inactive: [1] -29.2% | [2] 5.2% | [3] -2.8% | [4] -22.2% | [5] 1.1% | [6] 22.1%

O=[N+]([O-])c1c(Nc2ccccc2)ncnc1Nc1ccccc1
inactive: [1] -33.9% | [2] -15.9% | [3] -9.6% | [4] 3.45% | [5] -10.6% | [6] 1.05%

O=C(CCBr)OCCC1CCCCC1
inactive: [1] -1.95% | [2] -2.45% | [3] -0.8% | [4] -16.1% | [5] -7.05% | [6] 5.6%

CCOC(=O)n1cccc(C)c1=N
inactive: [1] -10.1% | [2] 13.7% | [3] 18.9% | [4] -17.2% | [5] -8.85% | [6] 27.1%

CC(=O)O[C@@H]1C[C@]2(C)[C@@H](C(C)=O)CC[C@H]2[C@@H]2CCC3=CC(=O)CC[C@]3(C)[C@H]21
inactive: [1] -7.5% | [2] -8.25% | [3] -23% | [4] 11.4% | [5] -10.4% | [6] 13.2%

COc1cc(OC)c2c(c1)OC(c1ccccc1)CC2=O (stereo not given)
inactive: [1] -3.3% | [2] 3.05% | [3] -18.2% | [4] 2.25% | [5] 13.8% | [6] 11.8%

O=C(Cc1nc2ccc([N+](=O)[O-])cc2[nH]c1=O)C(=O)Nc1ccccc1[N+](=O)[O-]
inactive: [1] 25.6% | [2] 8.8% | [3] 11.1% | [4] 12.2% | [5] 15.8% | [6] 6.05%

CNCc1cccc(OC)c1OC
inactive: [1] -1.05% | [2] -5.4% | [3] -2.35% | [4] -0.6% | [5] 16.2% | [6] -2.7%

O=c1cnc(=O)[nH][nH]1
inactive: [1] -12.4% | [2] -17.2% | [3] -7% | [4] -18.1% | [5] 5.7% | [6] -5.4%

CCOC(=O)C(NC(=O)CC)(Nc1ccc(S(=O)(=O)Nc2onc(C)c2C)cc1)C(F)(F)F (stereo not given)
inactive: [1] -6.35% | [2] -15.4% | [3] -8.85% | [4] 15.6% | [5] -6.4% | [6] -17.4%

CN1CCN(CCN2C(=O)c3ccccc3C2=O)CC1
inactive: [1] -12.3% | [2] 2.65% | [3] -10.5% | [4] -15% | [5] -10.8% | [6] -43.8%

CC(=O)c1ccc(C(C)=O)c(OCc2ccccc2)c1
inactive: [1] -4.45% | [2] -12.4% | [3] -8.25% | [4] -27.9% | [5] -5.95% | [6] -5.05%

CC(=O)N(C)SCC(NC(=O)C(Cc1ccccc1)NC(=O)OCC1c2ccccc2-c2ccccc21)C(=O)NC(Cc1ccccc1)C(=O)NC(Cc1cn(C=O)c2ccccc12)C(=O)NC(CCCCNC(=O)OCC1c2ccccc2-c2ccccc21)C(=O)NC(C(=O)NC(CSN(C)C(C)=O)C(=O)NC(C(N)=O)C(C)O)C(C)O (stereo not given) (Fmoc-F[X17]FW(For)K(Fmoc)T[X17]T-NH2; configuration not given here)
inactive: [3] 65.1%
active: [1] 86.7% | [2] 81.3% | [4] 82.2% | [5] 82.2% | [6] 84%

CC(NNC(=S)N1CCN(c2ccccn2)CC1)c1cccc[n+]1[O-] (stereo not given)
inactive: [1] 9.6% | [2] 5.4% | [3] 3.8% | [4] -11.2% | [5] 6.55% | [6] 11.9%

CCOC(=O)Nc1ccc(Cl)cc1Cl
inactive: [1] -16.3% | [2] -8.2% | [3] -4.7% | [4] -16.7% | [5] -8.75% | [6] 1.15%

Cc1ccc(S(=O)(=O)OC2COC3C2OC2OC(C)(C)OC23)cc1 (stereo not given)
inactive: [1] 19.1% | [2] 11.2% | [3] 0.2% | [4] -9.1% | [5] 7.4% | [6] 0.35%

CNC(=O)NNC(=O)NC
inactive: [1] -45.1% | [2] -24.6% | [3] -24.6% | [4] -27.6% | [5] -15.7% | [6] -6.05%

CCOc1ncnc2ccc(Cl)cc12
inactive: [1] -8.65% | [2] -3.7% | [3] -4.45% | [4] -18.1% | [5] 0.65% | [6] 0%

Oc1ccc(Br)cc1C(c1ccc2c(c1)OCO2)N1CCOCC1 (stereo not given)
inactive: [1] 8.65% | [2] 14.3% | [3] -7.8% | [4] 14.4% | [5] 1.45% | [6] 15.5%

CC(=O)/C=C/N(C)c1ccc(O)cc1
inactive: [1] 40.6% | [2] 2.3% | [3] -6.45% | [4] 9.3% | [5] 5.55% | [6] -26.2%

N#Cc1c(-c2ccccc2)cc(-c2ccc(N)cc2)[nH]c1=O
inactive: [1] 26.5% | [2] 3.65% | [3] 13.2% | [4] 33.4% | [5] 11.6% | [6] 20.3%

O=C(Oc1ccc([N+](=O)[O-])cc1)C(CSC(c1ccccc1)(c1ccccc1)c1ccccc1)N1C(=O)c2ccccc2C1=O (stereo not given)
inactive: [1] 61.8% | [2] 46.7% | [3] 44.5% | [4] 58.7% | [5] 31.9% | [6] 52.8%

CC/C=C(C)/C=N\NC(=O)c1ccc[n+](C)c1
inactive: [1] 21.8% | [2] 12.6% | [3] 17.6% | [4] 23.6% | [5] -3.9% | [6] 2.55%

CC(CO)CCNc1ncnc2c1ncn2CCC#N (stereo not given)
inactive: [1] -9.3% | [2] 10.1% | [3] -46.5% | [4] -19.9% | [5] 6.95% | [6] -13.4%

CCN(CC)c1ccc(/C=N\N(C)C)cc1
inactive: [1] 0.2% | [2] -13.2% | [3] -4.8% | [4] -48.1% | [5] -1.65% | [6] -6.55%

CNC(=O)n1cnc2ccccc21
inactive: [1] 33.2% | [2] 30.4% | [3] 37% | [4] 13.1% | [5] 60% | [6] 25.3%

CCC1OC(=O)CC(O)C(C)C(OC2OC(C)C(O)C(N(C)C)C2O)C(CC=O)CC(C)C(=O)/C=C/C2(C)OC2C1C (stereo not given)
inactive: [1] -13.4% | [2] -43% | [3] -23.5% | [4] -18.7% | [5] -28.9% | [6] -36.4%

CC(=O)Nc1ccc(/C=C/C(=O)O)cc1
inactive: [1] -38.6% | [2] -30.6% | [3] -21.7% | [4] -6.05% | [5] -31.2% | [6] -30.8%

NS(=O)(=O)c1ccc(NC(NC(=O)C(C(F)(F)F)C(F)(F)F)(C(F)(F)F)C(F)(F)F)cc1
inactive: [1] 16.6% | [2] 15.1% | [3] -6.2% | [4] -8.25% | [5] 5.15% | [6] -0.8%

COc1ccc(NC(=S)NNC(=O)c2nsc3ccccc23)cc1
inactive: [1] 32.5% | [2] 9.85% | [3] 20.8% | [4] 7.35% | [5] -0.8% | [6] -0.15%

Cn1c(=O)c2[nH]c(C3CCCCCC3)nc2n(C)c1=O
inactive: [1] 13.6% | [2] -9.7% | [3] -9.4% | [4] -4.1% | [5] 7.25% | [6] -1.8%

CN1c2ccccc2N(C(=O)c2ccccc2)C(CC(=O)O)c2cccn21 (stereo not given)
inactive: [1] -22.4% | [2] -40.5% | [3] -33.1% | [4] 23.8% | [5] -45% | [6] -16.3%

CC(O)C(=O)OCCOCCOC(=O)C(C)O (stereo not given)
inactive: [1] 21.4% | [2] 4.1% | [3] 10.8% | [4] -11.8% | [5] 11.8% | [6] 7.4%

COc1ccc(OC)c(CCCC(=O)O)c1
inactive: [1] 9.6% | [2] 7.65% | [3] 2.7% | [4] 4.35% | [5] 2.05% | [6] -8.7%

COc1c(Cl)cc([N+](=O)[O-])cc1C(=O)O
inactive: [1] 6.4% | [2] 25.9% | [3] -3.55% | [4] -15.7% | [5] 15.6% | [6] 16.9%

C/C(=N\NC(N)=O)C(C)(C)O
inactive: [1] 26.8% | [2] 16.9% | [3] 7.7% | [4] 12.4% | [5] 11.5% | [6] 13.6%

C=C(C)COC(OCC(=C)C)C(C)C
inactive: [1] 26.4% | [2] 3.05% | [3] 3.45% | [4] 9.35% | [5] 22.2% | [6] 12.2%

Cc1cc(C(=O)/C=C(\C(=O)c2ccccc2)c2ccccc2)ccc1Cl
inactive: [1] 18.8% | [2] 10.7% | [3] 6.65% | [4] -0.55% | [5] 0.6% | [6] 11.3%

O=C(NC1C2CC3CC(C2)CC1C3)c1cc(/C=C/c2ccccc2)[nH]c(=S)n1 (stereo not given)
inactive: [1] 15.1% | [2] 2.35% | [3] 13.1% | [4] 12.2% | [5] -2.25% | [6] 14.3%

CC(O)CCNC(=O)c1ccccc1 (stereo not given)
inactive: [1] -10.4% | [2] -16.2% | [3] -11.3% | [4] -25.8% | [5] -13.3% | [6] -5%
